Tgondii IFNg: T. gondii growth inhibition under IFN-gamma | Toxoplasma gondii growth in IFN-gamma-treated host cells; hits give low values | activity change, negative = inhibition, % (concentration not given with the values) | 3.8% of 69,000 active | AID 1259416; in the data active = activity change below about -70%, passing the limit was not always enough;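 note: host cells are HeLa cells infected with Toxoplasma gondii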
Starred values were filed as active, the others as inactive; ! = not active in a repeat. Many of the other results were omitted from the sample, so hits are more common in it than they were.

SMILES	Tgondii IFNg
COc1ccc(C)cc1NC(=O)Cn1ncc2c(N3CCOCC3)ncnc21	-44
O=S(=O)(N1CCOCC1)N1CCCCC1CCc1ccccc1 (centres undefined)	0
CNc1cc(CN(C)C(C)=O)nc(C2CCCCN2S(=O)(=O)c2ccc(C)cc2)n1 (centres undefined)	10
CN(c1ccccc1)c1ccc2ccc(C(=O)N3CCCC3)cn12	-31
CN1C(=O)c2cc(NC(=O)c3ccc(C(F)(F)F)cc3)ccc2OC[C@@H]2O[C@@H](CC(=O)NCc3ccc4c(c3)OCO4)CC[C@@H]21	-82*
CCOc1ccc(-c2nc(Cn3nnc(C(=O)Nc4ccccc4C)c3C)c(C)o2)cc1OC	89
CN(C)Cc1cnc2n1CCN(C(=O)CC1CC1)CC2	44
COc1cc(CCC(=O)N2CCC3(CC2)Nc2cc(F)ccc2-n2cccc23)cc(OC)c1OC	37
CC(C)C(=O)N1CCc2c([nH]c3ccccc23)C12C(=O)N(C)c1ccccc12 (centres undefined)	82
Cc1ccc(-c2nc(CNC(=O)C3[C@H]4CNC[C@@H]34)[nH]c2-c2ccccn2)cc1 (some centres undefined)	2
COc1ccc(S(=O)(=O)Nc2nnc(CC(C)C)s2)cc1	7
CC1(C(=O)NCc2ccc(F)cc2F)CCN(C(=O)c2ccc(C(C)(C)C)cc2)CC1	-91*
CS(=O)(=O)N[C@H]1CN(c2ncccn2)[C@H]2CCCO[C@@H]12	4
CC(C)N1CCCn2c(nc(CNC(=O)c3ccsc3)cc2=O)C1	-5
COCCN1CCO[C@H]2CN(C(=O)c3ccc4[nH]ccc4c3)CC[C@@H]2C1	4
Clc1ccc(-c2nc(N3CCOCC3)ncc2-c2ncc[nH]2)cc1	-60
CCCC#Cc1ccc2c(c1)O[C@H](CN(C)Cc1ccccn1)[C@H](C)CN([C@@H](C)CO)S2(=O)=O	-94*
COc1ccc(-c2nc(CNS(=O)(=O)c3ccc(OC)cc3)c(C)o2)cc1	0
CC(=O)NCC(=O)N1C[C@@H]2OCC(=O)N(CC3CCCC3)[C@H]2C1	-11
Cc1ncc(CO)c(CO)c1O	6
CC(C)CC(NC(=O)OCC1c2ccccc2-c2ccccc21)C(=O)O (centres undefined)	0
COc1ccc(-c2nc3c(s2)CN(S(=O)(=O)c2ccccc2C)CC3)cc1OC	-94*
C#CCOC(=O)Nc1cnc(OCC)c(C(F)(F)F)c1	-75*
CCOC(=O)c1c(Sc2ccccc2)cnn1C(=O)Nc1cccc(Cl)c1	-79*
CS(=O)(=O)N1CSC[C@@H]1C(=O)NCCc1csc(-c2ccccc2)n1	0
SMILES	Tgondii IFNg
CCc1cnc(N2CCC3(CCC(=O)N3Cc3ccccc3)CC2)nc1	-4
CCOC(=O)c1ccc(Nc2nnc(-n3nc(C)cc3C)c3ccccc23)cc1	-85*
CC(=O)NC1(c2ccccc2)CCN(Cc2ccc3c(c2)CC(C)(C)O3)CC1	1
CCOc1ccccc1C(=O)Nc1ccc(-c2nc(Cn3nc(C)c(C)c3C)c(C)o2)cc1	1
CCc1cnc(N2[C@H](C#N)[C@H](c3ccc(C#Cc4ccccc4F)cc3)[C@H]2CO)s1	-55
[O-][NH2+]c1ccc(O)c2ncccc12	-84*!
O=C(Nc1nc(-c2ccccc2)cs1)C1CCCN1C(=O)OCc1ccccc1 (centres undefined)	107
CC[C@@H]1C(=O)N(C)c2cnc(Nc3ccc(C(=O)NC4CCC(N5CCN(CC6CC6)CC5)CC4)cc3OC)nc2N1C(C)C (some centres undefined)	-68
Fc1ccc(CNc2nc(-c3ccc(Cl)cc3)nc3ccccc23)cc1	-66
O=C(c1ccc2[nH]c3c(c2c1)CCCC3)N1Cc2cnn(CCO)c2C1	22
Cc1ccccc1CNC(=O)c1nc(N2CCOCC2)c2ccccc2n1	-35
CC1(C)NC(=O)N(CC(=O)Nc2ccc(N3CCCCC3)c(C(F)(F)F)c2)C1=O	-23
CC(=O)[C@H]1CCC2C3CC=C4C[C@@H](OC(=O)CCC(=O)O)CC[C@]4(C)C3CC[C@@]21C (some centres undefined)	-1
COc1ccc(NC(=O)Cc2cc(C)no2)c(NC(=O)C(C)C)c1	8
CSc1cccc(NC(=S)Nc2cc3c(c(N)c2C)C(C)(C)CC3(C)C)c1	93
Fc1cccc(CSc2nc(NC3CCCCC3)c3ccccc3n2)c1	-76*
CN1CCC2(CC1)CN(C(=O)c1ccccc1-c1ncc[nH]1)CCCN2C	1
CC(C)N(C)C(=O)C1=NOC2(CCN(C(=O)c3ccccn3)C2)C1 (centres undefined)	0
COc1ccc2c(c1)NC1(CCN(C(=O)Cc3ccc(C)cc3)CC1)c1cccn1-2	12
COc1ccc(-c2nc3c(s2)CN(S(=O)(=O)c2cc(OC)ccc2OC)CC3)cc1	-120*
C[C@@H]1CCCCO[C@@H](CN(C)Cc2ccc(Cl)c(Cl)c2)[C@H](C)CN([C@H](C)CO)C(=O)c2cc(NS(=O)(=O)c3cccs3)ccc2O1	-54
CC(C)NC(=O)N1Cc2cc(C(=O)NC3CCC3)nc(-c3cccc(-c4cncnc4)c3)c2[C@@H]1CCO	5
Cc1nc(C)c(C(=O)N2C[C@@H](c3ccccc3)[C@H](c3cc(C(F)F)n[nH]3)C2)o1	-80*
Cc1cc(C)cc(S(=O)(=O)N2CCC(C(=O)NCCc3csc(-c4ccccc4)n3)CC2)c1	15
Oc1c(Cl)cc(Cl)cc1Sc1cc(Cl)cc(Cl)c1O	-84*!
SMILES	Tgondii IFNg
COc1cccc(CC(=O)N2CCc3ncnc(NC4CC4)c3CC2)c1	-3
O=C(NCc1ccccn1)[C@H]1C[C@H]2CCN(Cc3ccco3)C[C@@H]2O1	3
O=C(C[C@@H]1CC[C@H]2[C@@H](COC[C@H](O)CN2C(=O)c2ccncc2)O1)Nc1ccc(-c2ccccc2)cc1	-43
COC(=O)Nc1ccc(S(=O)(=O)N2CCCCC2)cc1	25
c1ccc(CSc2nccc(-c3ccc4c(c3)CCO4)n2)cc1	-81*
O=C(c1cc2cccnc2n(Cc2ccccc2)c1=O)N1CCN(c2ccccc2)CC1	8
CC(=O)N1CCOCC2(C1)CN(C(=O)c1ccnnc1)CCO2 (centres undefined)	-36
O=C(CN1C(=O)c2ccccc2S1(=O)=O)Nc1ccc(O)cc1	6
CCc1nc(NC(=O)c2cc3ccccc3c(=O)s2)sc1C	1
COc1cc2c(cc1O)CC[C@@H]1[C@@H]2CC[C@]2(C)[C@@H](O)CC[C@@H]12	-83*!
COCCN(Cc1nccs1)C(=O)c1oc2cc(C)ccc2c1C	2
COc1ccc2nc(C)cc(Nc3ccccc3O)c2c1	-63
C[C@H](CO)N1C[C@H](C)[C@H](CN(C)S(=O)(=O)c2cn(C)cn2)Oc2cc(C#Cc3cccc(F)c3)ccc2S1(=O)=O	-93*
Cc1cc(CC(C)NC(=O)CC2=CCCCC2)n[nH]1 (centres undefined)	3
O=S(=O)(Nc1ncccn1)c1ccc(C(F)(F)F)cc1Cl	-10
CCc1ccc(C(=O)Nc2ccc3c(c2)CCC(=O)N3CCOC)cc1	-74*
Cc1ccc(SC(=O)c2cc(C)n(-c3c(Cl)cc(Cl)cc3Cl)n2)cc1	-100*
CN(C)CCCN1c2ccccc2Sc2ccccc21	-22
O=C(c1ccc(Br)cc1)N1CCc2c([nH]c3ccccc23)C1c1cccnc1 (centres undefined)	-86*
CN(Cc1csc(-c2ccccc2)n1)Cc1cc2n(n1)CCNC2	1
CSc1ccccc1CN1CCCC(O)(CO)CC1 (centres undefined)	2
c1coc(CN2CC[C@H]3CN(C4CCOCC4)CCO[C@@H]3C2)c1	-3
CC(C)N1CCC2(CC1)OCCN(c1ncccn1)c1ccccc12	3
CCOC(=O)N1CCN(C(=O)c2ccc(N3CCC(NCc4cccs4)CC3)cc2)CC1	-2
